Experimental data from PubChem BioAssay (NCATS).
Results filed as inconclusive are left out. Activity calls are given as the source filed them. Calls come from the whole dose curve; as a rule, active = well fitted curve in the direction sought with a large enough effect; inconclusive = small, poorly fitted or top-dose-only effect, or another doubt; inactive = no such curve, though single readings can be large; an effect the other way counts as inactive or inconclusive.

Experiments:
[1] = biological target: Cellular tumor antigen p53 (Homo sapiens) (UniProt P04637); experiment: Primary qHTS for small molecule compounds that upregulate eGFP-tagged delta133p53alpha (in N-terminal) cells. (AID 2060322); conditions: NCI-H358 eGFP-delta133p53alpha fluorescence, 24 h; activation: active compounds read high;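 note: cells pre-induced with doxycycline then dosed without doxycycline; series mostly up to about 56 µM; 0% = DMSO vehicle and 100% = reference activator; nearly all actives have a fitted effect of over 75% in size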
Sequence of Cellular tumor antigen p53 (Homo sapiens) (P04637 whole entry, looked up): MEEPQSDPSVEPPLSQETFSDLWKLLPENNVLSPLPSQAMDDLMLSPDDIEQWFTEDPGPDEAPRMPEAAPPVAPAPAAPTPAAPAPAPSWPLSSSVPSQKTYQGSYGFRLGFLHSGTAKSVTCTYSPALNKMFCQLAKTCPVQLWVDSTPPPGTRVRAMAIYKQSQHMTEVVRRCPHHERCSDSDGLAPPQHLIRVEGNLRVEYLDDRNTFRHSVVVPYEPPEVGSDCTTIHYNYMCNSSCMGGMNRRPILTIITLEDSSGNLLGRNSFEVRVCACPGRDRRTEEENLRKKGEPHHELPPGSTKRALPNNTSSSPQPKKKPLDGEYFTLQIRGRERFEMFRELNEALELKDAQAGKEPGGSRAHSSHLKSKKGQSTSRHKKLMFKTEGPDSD
Method in brief: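 NCI-H358 cells pre-induced 24 h with 10 ng/ml doxycycline for eGFP-delta133p53alpha, plated dox-free and exposed 24 h at 37C to titrated compounds. Fixed, Hoechst-stained; gated GFP peak intensity by laser scanning cytometry, normalized to DMSO (0%) and 57.5 uM 5-azacytidine (100%).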

[2] = biological target: Aldehyde dehydrogenase, mitochondrial (Homo sapiens) (UniProt P05091); experiment: qHTS for Inhibitors of the Aldehyde Dehydrogenase Family (ALDH2) Primary screen (AID 2061308);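 note: plate controls were vehicle for no effect and reference inhibitor for full effect; nearly all actives have a fitted effect of over 55% in size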
[3] = biological target: Retinaldehyde dehydrogenase 3 (Homo sapiens) (UniProt P47895); experiment: qHTS for Inhibitors of the Aldehyde Dehydrogenase Family (ALDH1A3) Primary screen (AID 2061315);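 note: plate controls were DMSO vehicle for no effect and reference inhibitor for full effect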

O=C(O)CC1CC(c2ccccc2)=NO1 (stereo not given)
inactive: activation [1] 16.3% | Potency [2] | Potency [3]

CC1NC(=O)C(Cc2c[nH]c3ccccc23)NC1=O (stereo not given)
inactive: activation [1] -13.7% | Potency [2] | Potency [3]

CC1(CO)CCCC2(C)C3COC(=O)C3=CC(O)C12 (stereo not given)
inactive: activation [1] -8.04% | Potency [2] | Potency [3]

C=C(C)C1CCC2(C(=O)O)CCC3(C)C(CCC4C5(C)C(C=O)C(O)C(C)(C)C5CCC43C)C12 (stereo not given)
inactive: activation [1] -19.8% | Potency [2] | Potency [3]

C=C1CCC[C@]2(C)CC/C(=C(/CO)C(=O)OC)C[C@@H]12
inactive: activation [1] 18.8% | Potency [2] | Potency [3]

C=C1CCC2C(C)(C)CCCC2(C)C1CC/C(C)=C\CO (stereo not given)
inactive: activation [1] -12.5% | Potency [2] | Potency [3]

C#C[C@]1(OC(C)=O)CC[C@H]2[C@@H]3CCC4=C[C@@H](OC(C)=O)CC[C@@H]4[C@H]3CC[C@@]21C
inactive: activation [1] 6.33% | Potency [2] | Potency [3]

COC1CC(=O)C23C(=O)NC(CC(C)C)C2C(C)C(C)=CC3/C=C(\C)CCC(O)C1O (stereo not given)
inactive: activation [1] 23.7% | Potency [2] | Potency [3]

COc1cc(C(=O)OC[C@H]2O[C@H](O[C@@]3(CO)O[C@@H](CO)[C@H](O)[C@H]3O)[C@H](O)[C@@H](O)[C@@H]2O)ccc1O
inactive: activation [1] -1.53% | Potency [2] | Potency [3]

CCCC(=O)O[C@@H]1[C@@H]2[C@@H](OC(C)=O)[C@]3(C)C(=O)[C@H]4[C@@H](OC(C)=O)C(C)(C)C[C@H]4[C@]3(C)C(=O)[C@@]2(OC(C)=O)C[C@@H]1C
inactive: activation [1] -10.7% | Potency [2] | Potency [3]
